# Results published in PubChem BioAssay.
# The source made the active and inactive calls.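 Rule for the calls, unless noted: active = inhibition above 20% together with a positive visual image hit; inconclusive = visual image hit but inhibition not above 20%; inactive = no visual image hit.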
# Experiments:
# [1] = inhibitors of TNFa-induced NFkB p65 translocation, primary screen, imaging, HUVEC, MLSMR starter and 10KST1 sets (AID 438); details: HUVEC TNFa-induced p65 nuclear translocation; cell count: measured here: nuclei count (cytotoxicity indicator), at 2.08 µM; inhibition: at 2 µM, stronger effect = higher value, 0% TNFa-plus-vehicle, 100% no-TNFa wells;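 note: compound added about 3h40 before a 20 min TNFalpha stimulation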;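 for inhibition: signal is the nuclear over cytoplasmic p65 intensity ratio per well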
# [2] = reduction of polyQ htt aggregates in cells – imaging, exon1htt(103Q)mCFP cells, high-content imaging, primary screen (AID 483;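 active = visual image review flags a hit and inhibition of aggregation exceeds 20%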;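 note: compound exposure lasted 3 days before fixation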;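 for nuclei count: percent of the per-plate median nuclei count of sample wells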); details: exon1htt(103Q)mCFP cell line, aggregate imaging, at 2 µM; inhibition of aggregation: stronger effect = higher value; nuclei count: measured here: cell count, toxicity
# [3] = endothelial E-selectin expression blockers – imaging, HUVEC, immunofluorescence, MLSMR starter and 10KST1 sets, primary screen (AID 487;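 active = visually confirmed hit in the image check and inhibition above 20%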;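 for inhibition: signal is fraction of cell area covered by stained E-selectin grains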;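 for nuclei count: 100% = median nuclei count of all wells on the same plate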); details: HUVEC TNFalpha-induced E-selectin immunofluorescence imaging, at 2 µM; inhibition: stronger effect = higher value; nuclei count: measured here: cell number, toxicity
# [4] = target: Voltage-gated potassium channel subunit beta-2 (Rattus norvegicus) (UniProt P62483); test: inhibitors of rat Kvbeta2 reductase activity – biochemical, NADPH fluorescence, primary screen (AID 622;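 active = fluorescence slope higher than the sample average by over 3 SD, cut at about -0.22 in these data, passing the limit was not always enough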;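 note: slope of raw intensity against log time taken from 70 to 1610 s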); details: recombinant KvBeta, 4-cyanobenzaldehyde reduction, at 10 µM, stronger effect = higher value
# [5] = target: Voltage-gated potassium channel subunit beta-2 (Rattus norvegicus) (UniProt P62483); test: enhancers of rat Kvbeta2 NADPH turnover – biochemical, NADPH fluorescence, primary screen (AID 623;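 active = NADPH fluorescence slope more negative than the mean of all samples by about 3 SD, 99.7% confidence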;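 note: fluorescence intensity change per second fitted from 20 to 320 s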); details: Recombinant KvBeta, NADPH fluorescence decrease slope, 10 min; at 10 µM; stronger effect = lower value
# [6] = target: Alpha-2C adrenergic receptor (Homo sapiens) (UniProt P18825); test: compounds altering alpha2C-coupled GIRK flux – cell-based, HEK293 alpha2C/GIRK1/2, thallium flux, primary screen (AID 624;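 active = fluorescence slope after compound addition differing from the mean of all screened samples at 99.7% confidence, in either direction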;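 note: slope of fluorescence ratio to pre-addition baseline per second over 15 to 24 s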); details: thallium flux BTC fluorescence, at 10 µM, actives lie on both sides
# [7] = blockers of RIG-like receptor reporter activation – cell-based, Sendai virus stimulus, luciferase, 10K MLSCN set, TLR/RLR signaling modifier project, primary screen (AID 602276;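 active = inhibition at or above 50% at 10 µM; inactive = inhibition below 50%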;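 note: firefly luciferase from ISG56 promoter only with Renilla not read in this screen; 0% = Sendai virus plus DMSO and 100% = medium plus DMSO without virus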); details: HEK293 RL24 IRF3 luciferase reporter, at 10 µM, stronger effect = higher value
# [8] = TLR3 IRF3 reporter activation blockers – cell-based, poly I:C stimulus, luciferase, 10K MLSCN set, primary screen (AID 602277;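 active = inhibition of the reporter signal at or above 50%; inactive = inhibition below 50%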); details: HEK293-TLR3 RL24 IRF3 luciferase reporter, at 10 µM, stronger effect = higher value
# Sequence of Voltage-gated potassium channel subunit beta-2 (Rattus norvegicus) (P62483 whole entry, looked up): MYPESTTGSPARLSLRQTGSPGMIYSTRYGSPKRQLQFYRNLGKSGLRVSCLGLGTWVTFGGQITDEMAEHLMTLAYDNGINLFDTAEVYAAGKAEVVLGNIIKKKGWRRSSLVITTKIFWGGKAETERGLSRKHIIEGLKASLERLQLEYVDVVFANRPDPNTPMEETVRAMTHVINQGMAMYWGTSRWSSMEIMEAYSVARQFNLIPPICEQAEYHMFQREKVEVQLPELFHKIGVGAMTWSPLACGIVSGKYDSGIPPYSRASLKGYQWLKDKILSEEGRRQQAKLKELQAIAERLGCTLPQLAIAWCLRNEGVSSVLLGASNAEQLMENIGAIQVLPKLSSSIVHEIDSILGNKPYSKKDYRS
# Sequence of Alpha-2C adrenergic receptor (Homo sapiens) (P18825 whole entry, looked up): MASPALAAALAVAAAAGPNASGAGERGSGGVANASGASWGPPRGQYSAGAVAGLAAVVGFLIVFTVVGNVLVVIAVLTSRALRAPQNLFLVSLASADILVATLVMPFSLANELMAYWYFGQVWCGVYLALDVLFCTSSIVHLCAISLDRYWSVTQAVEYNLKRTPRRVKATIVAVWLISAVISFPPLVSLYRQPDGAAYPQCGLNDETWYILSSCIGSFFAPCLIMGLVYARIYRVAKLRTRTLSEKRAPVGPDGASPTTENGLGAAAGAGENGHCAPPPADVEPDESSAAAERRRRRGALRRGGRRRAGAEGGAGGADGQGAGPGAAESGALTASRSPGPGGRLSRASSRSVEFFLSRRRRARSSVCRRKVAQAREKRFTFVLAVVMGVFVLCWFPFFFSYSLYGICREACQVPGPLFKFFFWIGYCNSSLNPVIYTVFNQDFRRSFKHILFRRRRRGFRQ
Compound,cell count [1],inhibition [1],inhibition of aggregation [2],nuclei count [2],inhibition [3],nuclei count [3],fluorescence slope [4],NADPH fluorescence slope [5],slope [6],inhibition [7],inhibition [8]
Cn1c(=O)c(C(=O)Nc2cccnc2)c(O)c2ccccc21,632,5.5% (inactive),0.5% (inactive),128%,-74% (inactive),112%,-0.479 (inactive),-4.8e-05 (inactive),0.0062 (inactive),-29.2% (inactive),-42.3% (inactive)
Cc1nn(-c2ccc(F)cc2)c2sc(C(=O)O)cc12,354,4.7% (inactive),3.7% (inactive),86.9%,-87.2% (inactive),117%,-0.447 (inactive),-0.00011 (inactive),0.00627 (inactive),13.2% (inactive),24% (inactive)
CC1CCN(Cc2nc3c(c(=O)n(C)c(=O)n3C)n2Cc2cccc3ccccc23)CC1,703,-22.3% (inactive),12.7% (inactive),105%,-26.6% (inactive),131%,-0.427 (inactive),-2.4e-05 (inactive),0.00536 (inactive),13.1% (inactive),41.7% (inactive)
O=C(O)C1C2CCC(O2)C1C(=O)NCCC1=CCCCC1 (configuration not stated),465,10.4% (inactive),-18.3% (inactive),105%,-112% (inactive),117%,-0.331 (inactive),-5.8e-05 (inactive),0.0055 (inactive),1.86% (inactive),13.6% (inactive)
CCCCOc1ccc(C2C3CN(C(=O)OCC)CC=C3C(C#N)=C(N)C2(C#N)C#N)cc1OC (configuration not stated),645,-26.7% (inactive),-9.8% (inactive),106%,-44.7% (inactive),115%,-0.476 (inactive),-2.9e-05 (inactive),0.0065 (inactive),14.6% (inactive),19.7% (inactive)
CC(C)(C)SCCNC(=O)CSc1ccccc1,636,-11% (inactive),8.5% (inactive),93%,-42.9% (inactive),78.7%,-0.586 (inactive),-2.1e-05 (inactive),0.00555 (inactive),-20.5% (inactive),-23.4% (inactive)
COc1ccc(N2CCN(C(c3cccs3)c3nnnn3C3CCCC3)CC2)cc1 (configuration not stated),219,12.7% (inactive),1.6% (inactive),104%,-10.3% (inactive),88.2%,-0.614 (inactive),-1.5e-08 (inactive),0.00587 (inactive),1.77% (inactive),11.1% (inactive)
